# Records with an inconclusive call do not appear. A call without a number means that no potency is given here. Unmarked numbers belong to inactive results. Calls of active or inactive are those of the source. The call rests on the fitted dose curve; in most records, active means well fitted cell-killing curve with a large enough effect; inconclusive means small, poorly fitted or top-dose-only effect, or effect the other way; inactive means no such curve, though single readings can be large or run the other way.
# How the values were obtained:
# [1] = Quantitative High-Throughput drug screen in 47 multiple myeloma cell lines against the NCATS MIPE library collection: LP1_DSMZ cell viability assay (AID 1918982); further: nearly all actives have a fitted effect of over 35% in size; further: potency means the concentration at half of the fitted maximal effect
# Summary of the method: (§1)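 Plated at 500 cells per well, myeloma lines received MIPE 4.0 compounds by pin tool. Following 48 h culture at 37 °C, CellTiter-Glo luminescence gave viability relative to DMSO and media-only controls.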
# [2] = Quantitative High-Throughput drug screen in 47 multiple myeloma cell lines against the NCATS MIPE library collection: KMS28PE_JCRB cell viability assay (AID 1918983); further: nearly all actives have a fitted effect of over 35% in size; further: potency means the concentration at half of the fitted maximal effect
# Summary of the method: as §1
# [3] = Quantitative High-Throughput drug screen in 47 multiple myeloma cell lines against the NCATS MIPE library collection: L363_DSMZ cell viability assay (AID 1918984); further: nearly all actives have a fitted effect of over 40% in size; further: potency means the concentration at half of the fitted maximal effect
# Summary of the method: as §1
# [4] = Quantitative High-Throughput drug screen in 47 multiple myeloma cell lines against the NCATS MIPE library collection: KMS34_JCRB cell viability assay (AID 1918985); further: nearly all actives have a fitted effect of over 40% in size; further: potency means the concentration at half of the fitted maximal effect
# Summary of the method: as §1
# [5] = Quantitative High-Throughput drug screen in 47 multiple myeloma cell lines against the NCATS MIPE library collection: OCIMY5_PLB cell viability assay (AID 1918988); further: nearly all actives have a fitted effect of over 65% in size; further: potency means the concentration at half of the fitted maximal effect
# Summary of the method: as §1
# [6] = Quantitative High-Throughput drug screen in 47 multiple myeloma cell lines against the NCATS MIPE library collection: SKMM1_PLB cell viability assay (AID 1919863); details: SKMM1 myeloma viability, CellTiter-Glo ATP, 48 h; viability: hits give low values; further: nearly all actives have a fitted effect of over 35% in size; further: potency means the concentration at half of the fitted maximal effect; on viability: series mostly up to about 46 µM
# Summary of the method: as §1
# [7] = Quantitative High-Throughput drug screen in 47 multiple myeloma cell lines against the NCATS MIPE library collection: U266_ATCC cell viability assay (AID 1919864); further: nearly all actives have a fitted effect of over 35% in size; further: potency means the concentration at half of the fitted maximal effect
# Summary of the method: as §1
# [8] = Quantitative High-Throughput drug screen in 47 multiple myeloma cell lines against the NCATS MIPE library collection: OPM1_PLB cell viability assay (AID 1918989); further: nearly all actives have a fitted effect of over 40% in size; further: potency means the concentration at half of the fitted maximal effect
# Summary of the method: as §1
# [9] = Quantitative High-Throughput drug screen in 47 multiple myeloma cell lines against the NCATS MIPE library collection: XG6_PLB cell viability assay (AID 1919865); further: nearly all actives have a fitted effect of over 40% in size; further: potency means the concentration at half of the fitted maximal effect
# Summary of the method: as §1
# [10] = Quantitative High-Throughput drug screen in 47 multiple myeloma cell lines against the NCATS MIPE library collection: XG1_PLB cell viability assay (AID 1919866); further: nearly all actives have a fitted effect of over 35% in size; further: potency means the concentration at half of the fitted maximal effect
# Summary of the method: as §1
# [11] = Quantitative High-Throughput drug screen in 47 multiple myeloma cell lines against the NCATS MIPE library collection: VP6_DJ cell viability assay (AID 1919867); further: nearly all actives have a fitted effect of over 40% in size; further: potency means the concentration at half of the fitted maximal effect
# Summary of the method: as §1
# [12] = Quantitative High-Throughput drug screen in 47 multiple myeloma cell lines against the NCATS MIPE library collection: RPMI8226_ATCC cell viability assay (AID 1919871); further: nearly all actives have a fitted effect of over 30% in size; further: potency means the concentration at half of the fitted maximal effect
# Summary of the method: as §1
# [13] = Quantitative High-Throughput drug screen in 47 multiple myeloma cell lines against the NCATS MIPE library collection: OPM2_DSMZ cell viability assay (AID 1919872); further: nearly all actives have a fitted effect of over 30% in size; further: potency means the concentration at half of the fitted maximal effect
# Summary of the method: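 Myeloma cells (500 per well) were exposed to MIPE 4.0 compounds by pin transfer and incubated 48 hours at 37C, 5% CO2. Viability was read as ATP by CellTiter-Glo luminescence, normalised to DMSO (100%) and media-only (0%) wells.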
# [14] = Quantitative High-Throughput drug screen in 47 multiple myeloma cell lines against the NCATS MIPE library collection: KMS11_JCRBsus cell viability assay (AID 1919873); further: nearly all actives have a fitted effect of over 50% in size; further: potency means the concentration at half of the fitted maximal effect
# Summary of the method: as §1
# [15] = Quantitative High-Throughput drug screen in 47 multiple myeloma cell lines against the NCATS MIPE library collection: OCIMY7_PLB cell viability assay (AID 1918987); further: nearly all actives have a fitted effect of over 65% in size; further: potency means the concentration at half of the fitted maximal effect
# Summary of the method: as §1
# [16] = Quantitative High-Throughput drug screen in 47 multiple myeloma cell lines against the NCATS MIPE library collection: PE2_PLB cell viability assay (AID 1919869); further: nearly all actives have a fitted effect of over 35% in size; further: potency means the concentration at half of the fitted maximal effect
# Summary of the method: as §1
# [17] = Quantitative High-Throughput drug screen in 47 multiple myeloma cell lines against the NCATS MIPE library collection: PCM6_Riken cell viability assay (AID 1919870); further: nearly all actives have a fitted effect of over 30% in size; further: potency means the concentration at half of the fitted maximal effect
# Summary of the method: as §1
# [18] = Quantitative High-Throughput drug screen in 47 multiple myeloma cell lines against the NCATS MIPE library collection: KMS28BM_JCRB cell viability assay (AID 1919874); further: nearly all actives have a fitted effect of over 35% in size; further: potency means the concentration at half of the fitted maximal effect
# Summary of the method: as §1
# [19] = Quantitative High-Throughput drug screen in 47 multiple myeloma cell lines against the NCATS MIPE library collection: UTMC2_PLB cell viability assay (AID 1919868); further: nearly all actives have a fitted effect of over 55% in size
# Summary of the method: as §1
Compound,Potency [1],Potency [2],Potency [3],Potency [4],Potency [5],Potency [6],Potency [7],Potency [8],viability [6],Potency [9],Potency [10],Potency [11],Potency [12],Potency [13],Potency [14],Potency [15],Potency [16],Potency [17],Potency [18],Potency [19]
O=c1cc(N2CCOCC2)oc2c(-c3ccccc3)cccc12,11.8 µM (active),10.5 µM (active),inactive,11.8 µM (active),13.2 µM (active),14.8 µM (active),18.7 µM (active),,,,,,,,,,,,,
CN(c1nccc(=O)[nH]1)C1CCN(c2nc3ccccc3n2Cc2ccc(F)cc2)CC1,inactive,inactive,inactive,inactive,,,11.8 µM (active),26.4 µM (active),125%,18.7 µM (active),18.7 µM (active),23.5 µM (active),inactive,inactive,inactive,,,,,
c1ccc2[nH]c(-c3cscn3)nc2c1,inactive,inactive,,inactive,inactive,,,inactive,120%,inactive,inactive,inactive,inactive,inactive,inactive,inactive,inactive,inactive,inactive,
NNc1nncc2ccccc12,inactive,inactive,inactive,inactive,,,inactive,,,inactive,inactive,,inactive,inactive,inactive,inactive,inactive,inactive,inactive,
Nc1ncn([C@H]2C[C@H](O)[C@@H](CO)O2)c(=O)n1,inactive,inactive,inactive,,,,,8.33 µM (active),,0.833 µM (active),0.264 µM (active),inactive,inactive,inactive,0.59 µM (active),0.187 µM (active),,,inactive,
Nc1cc(C(Cl)=C(Cl)Cl)c(S(N)(=O)=O)cc1S(N)(=O)=O,inactive,inactive,,inactive,,,inactive,inactive,,11.8 µM (active),,,,inactive,,11.8 µM (active),inactive,inactive,,
CCN(CC)CCOc1ccc(Nc2ncc3cc(-c4c(Cl)cccc4Cl)c(=O)n(C)c3n2)cc1,1.87 µM (active),1.18 µM (active),,0.166 µM (active),0.105 µM (active),5.26 µM (active),10.5 µM (active),0.0187 µM (active),,,0.59 µM (active),0.0083 µM (active),2.35 µM (active),1.18 µM (active),0.0418 µM (active),1.48 µM (active),0.0418 µM (active),0.935 µM (active),0.526 µM (active),
O=C1c2ccccc2-c2n[nH]c3cccc1c23,inactive,inactive,,,,,inactive,,,,,,,inactive,inactive,,,,,
Cc1cc2c(s1)Nc1ccccc1N=C2N1CCN(C)CC1,inactive,inactive,,inactive,,,inactive,,120%,,inactive,,,inactive,inactive,,inactive,inactive,inactive,
Cc1cc(C2CCCCC2)n(O)c(=O)c1,14.8 µM (active),,7.43 µM (active),5.26 µM (active),2.09 µM (active),,,9.35 µM (active),,8.33 µM (active),8.33 µM (active),8.33 µM (active),,,5.26 µM (active),7.43 µM (active),8.33 µM (active),8.33 µM (active),,
CC1(C)NC(=O)N(c2ccc([N+](=O)[O-])c(C(F)(F)F)c2)C1=O,18.7 µM (active),16.6 µM (active),,,8.33 µM (active),,inactive,inactive,,,inactive,inactive,,,,,,,inactive,
COC(=O)C1=C(C)NC(C)=C(C(=O)OCCCN2CCC(c3ccccc3)(c3ccccc3)CC2)C1c1cccc([N+](=O)[O-])c1 (stereo unspecified),inactive,inactive,,3.32 µM (active),,,,,122%,,inactive,inactive,,inactive,inactive,inactive,inactive,inactive,inactive,inactive
CCN(CC)CCOc1ccc(Cc2ccccc2)cc1,14.8 µM (active),20.9 µM (active),,,11.8 µM (active),,20.9 µM (active),,,inactive,inactive,,,inactive,,inactive,inactive,,,
c1cnc2cc3c(cc2n1)C1CNCC3C1,inactive,inactive,,inactive,inactive,,inactive,,,,inactive,,,inactive,inactive,,inactive,inactive,inactive,
CCc1nc(N)nc(N)c1-c1ccc(Cl)cc1,8.33 µM (active),inactive,,,inactive,,,2.35 µM (active),,inactive,3.72 µM (active),3.32 µM (active),,,16.6 µM (active),,,,inactive,
CCCCc1ccc2nc(NC(=O)OC)[nH]c2c1,0.0187 µM (active),0.0148 µM (active),,0.0148 µM (active),0.0037 µM (active),,0.743 µM (active),0.0209 µM (active),,,,0.0047 µM (active),,0.0166 µM (active),0.0033 µM (active),,0.0418 µM (active),0.0935 µM (active),,
CCOc1cc(CC(=O)N[C@@H](CC(C)C)c2ccccc2N2CCCCC2)ccc1C(=O)O,inactive,inactive,,inactive,,,,,138%,,inactive,inactive,,inactive,inactive,,,,inactive,
